A selection: hits, their analogues and other compounds. The true share with any hit is near 10%.
KB-V1 cytotox = KB-V1 MDR subline cytotoxicity | KB-V1 MDR cells viability, CellTiter-Glo, 72 h | Potency, µM (titrated, usually from 46.1 µM), hits mostly cytotoxic | 400,000 compounds, 3.4% hits | AID 1347076; note: % is set by controls: 0 for no effect and ±100 for the full control effect; nearly all actives have a fitted effect of over 60% in size
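Compound-treated KB-V1 multidrug-resistant cells, 72 h, 37 degrees C; viability by CellTiter-Glo. Fitted qHTS curves give the values.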
Gal4-VP16 FLuc = inhibits Gal4-VP16 luciferase reporter, ROR gamma counter-screen. Drosophila S2 Gal4-VP16 UAS-luciferase, luminescence, 20 h. Potency, µM (series often up to 53.6 µM), for the others: at the top dose activity, negative = inhibition, hits mostly inhibitors. 310,000 compounds, 3.5% hits. AID 2546;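 note: Gal4-VP16 expression switched on by copper sulfate through the metallothionein promoter; % is set by controls: 0 for no effect and ±100 for the full control effect; nearly all actives have a fitted effect of over 50% in size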
SW480 rereplic = induces DNA re-replication in SW480 colon adenocarcinoma cells. SW480 DNA re-replication, Hoechst DNA content imaging, 48 h. Potency, µM (doses to about 46.1 µM), inactives show at the top dose re-replication activation, most hits filed as activators. 340,000 compounds, 1.8% hits. AID 624297; note: % of control where 0% means no effect; nearly all actives have a fitted effect of over 55% in size
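250 cells/well; 23 nL cpd via pin tool; 48 hr, 37 C, 5% CO2; Hoechst 40 min; imager read of total nuclear intensity, ex 405/em 500-530 nm.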
KB-3-1 cytotox = KB-3-1 parental cell cytotoxicity. KB-3-1 viability, CellTiter-Glo ATP luminescence, 72 h. Potency, µM (doses to about 46.1 µM), usual class: cytotoxic. 400,000 compounds, 1.4% hits; note: % is set by controls: 0 for no effect and ±100 for the full control effect; nearly all actives have a fitted effect of over 60% in size
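Luminescent ATP read-out (CellTiter-Glo) measures survival of drug-naive KB-3-1 cells after 72 h compound exposure at 37 °C. Titration series was screened from lowest to highest concentration, with DMSO vehicle plates as background controls.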
MCF10A rerep = inducers of DNA re-replication in MCF 10A breast cells | AID 624296 | MCF 10A DNA re-replication, Hoechst nuclear intensity, 48 h | 350,000 compounds, 2.9% hits | Potency, µM (series often up to 46.1 µM), for the others: at the top dose activity, positive = re-replication, usual class: activators; note: % of control where 0% means no effect; nearly all actives have a fitted effect of over 50% in size
RORgamma inh = blocks mouse ROR gamma transcriptional activity; Drosophila S2 Gal4-RORgamma UAS-luciferase reporter, 20 h; Potency, µM (series often up to 53.6 µM), for the others: at the top dose activity change, negative = inhibition, hits mostly inhibitors; 310,000 compounds, 5.4% hits; AID 2551; note: % is set by controls: 0 for no effect and ±100 for the full control effect; nearly all actives have a fitted effect of over 60% in size
Target sequence (P51450 whole entry, looked up, the tested form may be a part): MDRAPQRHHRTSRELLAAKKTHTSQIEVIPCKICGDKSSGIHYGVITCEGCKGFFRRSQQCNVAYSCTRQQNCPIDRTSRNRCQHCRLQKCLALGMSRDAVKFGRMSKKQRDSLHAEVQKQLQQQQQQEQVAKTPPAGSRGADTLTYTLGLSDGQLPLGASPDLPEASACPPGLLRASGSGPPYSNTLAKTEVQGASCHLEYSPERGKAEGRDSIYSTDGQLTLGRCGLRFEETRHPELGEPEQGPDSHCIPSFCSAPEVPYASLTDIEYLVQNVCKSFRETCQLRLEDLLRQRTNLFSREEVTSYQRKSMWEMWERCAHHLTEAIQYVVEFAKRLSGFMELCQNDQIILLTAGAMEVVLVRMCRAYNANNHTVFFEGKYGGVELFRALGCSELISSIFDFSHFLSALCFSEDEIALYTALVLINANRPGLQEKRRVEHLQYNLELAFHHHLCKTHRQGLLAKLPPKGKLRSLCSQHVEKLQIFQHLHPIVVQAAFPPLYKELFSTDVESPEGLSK
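Schneider cells (Drosophila), stable Gal4 DBD–ROR gamma + UAS-luc; 1 hr cmpd preincubation; Cu2+ induction 700 uM final; 20 hr ambient; luminescence.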
Starred values were filed as active, the others as inactive; i = inactive; ? = inconclusive; / = no result given; [ ] = remark or other dose. Calls come from the whole dose curve; as a rule, active = well fitted curve in the direction sought with a large enough effect; inconclusive = small, poorly fitted or top-dose-only effect, or another doubt; inactive = no such curve, though single readings can be large; an effect the other way counts as inactive or inconclusive. Potency is the fitted concentration of half-maximal effect.

SMILES	KB-V1 cytotox	Gal4-VP16 FLuc	SW480 rereplic	KB-3-1 cytotox	MCF10A rerep	RORgamma inh
COc1ccc(NC(=O)c2cc(C3CCCCN3S(=O)(=O)c3ccc(F)cc3F)on2)c(C)c1 (centres undefined)	i	/	/	i	/	/
O=C(/C=C/c1c[nH]c2ccccc12)c1cccc2ccccc12	?	?	16.4µM*	?	20.6µM*	5.01µM*
CSc1ccc(C(=O)/C=C/c2ccc(N)cc2)cc1	?	?	?	?	23.1µM*	?
CCN(CC)c1ccc(C(=C2C=CC(=[N+](CC)CC)C=C2)c2ccc(S(=O)(=O)O)cc2S(=O)(=O)[O-])cc1	?	/	-4.3%	11.6µM*	-3.6%	/
CCn1c(SCC(=O)Nc2ccccc2OC)nc2ccccc2c1=O	?	3.5%	27.1%	i	?	1.2%
CCCCn1c2ccccc2c2nnc(SCC(=O)Nc3ccc(NC(C)=O)cc3)nc21	i	/	/	i	/	/
Cc1c(C(=O)Nc2ccc(F)c(Cl)c2)sc2nc3n(c(=O)c12)CCC3	?	/	/	i	/	/
Cc1ccc(C)c(NC(=S)c2ccc3ccccc3n2)c1	i	5.62µM*	1.2%	?	2.9%	2µM*
COc1ccc(NC(=O)CSCC(=O)N(C)Cc2ccc3c(c2)OCCO3)cc1	14.6µM*	/	0.9%	i	2.7%	/
Cc1ccc(C)c(-c2cc(C(=O)NNC(=S)NCC(C)C)c3ccccc3n2)c1	?	?	-4.2%	i	?	1.12µM*
CCN(CC(=O)Nc1cc(Cl)ccc1C)C(=O)c1nc2nc(C)cc(C)n2n1	i	/	2.3%	i	?	/
N#Cc1ccc(NC(=S)N2CCC3CC2c2cc(-c4ccc5c(c4)OCO5)ccc23)cc1 (centres undefined)	i	/	/	i	/	/
CCN(CC(=O)NCc1cccs1)C(=O)CCCOc1ccc(C(C)(C)C)cc1	20.6µM*	/	-1.3%	?	15.6%	/
CC(=O)N/N=C/c1cc(C)n(-c2ccc(Br)cc2)c1C	?	-0.8%	-0.2%	i	?	5.2%
O=C(CN1C(=O)c2ccccc2S1(=O)=O)Nc1ccccc1	i	-8.8%	0.1%	i	6.51µM*	-17.8%
CCCCCCCCN1[C@@H](CC(=O)O)c2ccc(/C=C/C(=O)O)cc2S1(=O)=O	i	/	/	i	/	/
Cc1ccc(NN2C(=O)C=CC2=O)cc1	i	-13.0%	-3.5%	i	-4.0%	3.8%
Cc1ccccc1NC(=O)Nc1nc(C(N)C2CCCCC2)cs1 (centres undefined)	i	/	/	i	/	/
Cc1ccc(NC(=O)c2ccc(C(=O)c3ccccc3)cc2)nc1	?	/	?	14.6µM*	1.0%	/
CCOC(=O)c1sc(NC(=O)C(C)(C)C)cc1C	i	0.5%	1.8%	i	6.2%	23.3%
Cc1ccc(NS(=O)(=O)c2ccc3c(c2)N(C)C(=O)CO3)cc1C	i	/	/	i	/	/
Cc1ccc(/C=N/NC(=O)c2cc(-c3cccnc3)nc3ccccc23)cc1	2.91µM*	-6.3%	2.59µM*	2.91µM*	23.1µM*	-21.7%
CO[C@@H]1COC(=O)[C@H]2CCCN2C(=O)[C@@H](C)COC(=O)CCC[C@H]1C	/	-8.7%[10 µM]	/	/	/	5.0%[10 µM]
COc1ccc(-c2csc(N3CCN(c4cc(C)nc5ccccc45)CC3)n2)cc1OC	16.4µM*	-4.6%[10 µM]	?	i	23.5%	-40.7%
CCOC(=O)c1[nH]c(C)c(C(=O)N2CCN(c3ccccc3)CC2)c1C	16.4µM*	4.0%	1.2%	i	3.6%	28.4%
Cc1cccc(NC(=S)N/N=C/c2cccn2Cc2ccc(F)cc2)c1	?	2.24µM*	13.3%	i	8.2µM*	0.199µM*
C=CCNC(=S)NNC(=O)c1cc(-c2cccnc2)nc2ccccc12	i	-21.9%	4.7%	i	-0.1%	-42.4%
COc1ccc(C(=O)Nc2ccc(NC(=O)c3cccs3)cc2)cc1OC	i	/	/	i	/	/

Bioassay records (PubChem BioAssay)
